Measurements reported in PubChem BioAssay AID372 (MTDP, 2006).
The whole screen tested about 100,000 compounds, of which about 770 (0.77%) were called active. Only a selection was taken, and actives are over-represented in it overall. A number with no mark means an inactive call. Rule as the data show it: active = inhibition above about 50%; inactive = the rest.

Target: Gag-Pol polyprotein (Human immunodeficiency virus type 1 group M subtype B (isolate HXB2)) (UniProt P04585)
Experiment: RNase H inhibition, HIV 1 Gag Pol polyprotein, FRET biochemical assay, screening (AID 372)
Conditions: HIV-1 RT RNase H, FRET RNA/DNA substrate fluorescence; at 10 µM; hits give high values

Row | Compound | inhibition
1 | Cc1cccc(/C=N/NC(=O)c2ccccc2)c1 | 0%
2 | COc1ccc(-c2n[nH]c(=S)n2/N=C/c2ccccc2Br)cc1 | 12%
3 | Cc1oc(C(C)(C)C)cc1C(=O)Nc1cccc(O)c1 | 1%
4 | O=C1CSC(c2ccc(Cl)c(Cl)c2)N1CCc1ccccc1 (configuration not stated) | 7%
5 | CCCC(=O)Nc1c(C)ccc2nsnc12 | 0%
6 | NC1=NC(=O)/C(=C/c2cc(Br)ccc2OCc2ccccc2)S1 | 9%
7 | Cc1cc(C)c2c(=O)[nH]c(SCC(=O)c3ccc(Br)cc3)nc2n1 | 20%
8 | Cc1ccc(N=Cc2ccc(OC3CSC3)cc2)cc1C | 8%
9 | COC(=O)C1=C(C(=O)OC)SC(=C2C(=S)C(C)(C)Nc3ccc(C(c4ccccc4)(c4ccccc4)c4ccccc4)cc32)S1 | 53% (active)
10 | O=C(N/N=C/c1ccc(O)cc1)c1ccc([N+](=O)[O-])cc1 | 0%
11 | CCOC(=O)c1c(NC(=O)c2cc(-c3ccc(C(C)C)cc3)nc3ccccc23)sc(C(N)=O)c1C | 55% (active)
12 | Clc1ccc(OCCOCCOc2cccc3cccnc23)c2ccccc12 | 45%
13 | COc1cc(C(=O)O)c(-n2c(C)ccc2C)cc1OC | 13%
14 | CCOc1cc(CN2CCN(c3ccccn3)CC2)ccc1O | 15%
15 | O=C(CC1SC(=Nc2ccccc2)N(c2ccccc2)C1=O)Nc1ccccc1 (configuration not stated) | 58% (active)
16 | Cc1ccc2oc(-c3ccc(NC(=O)c4cccnc4)cc3O)nc2c1 | 21%
17 | Cc1cccc(-n2sc3c(c2=S)-c2ccccc2NC3(C)C)c1C | 10%
18 | O=C(Nc1ccc(I)cc1)c1ccc([N+](=O)[O-])o1 | 0%
19 | COc1ccc(C(NC(=O)C(C)C)c2ccc3cccnc3c2O)cc1OC (configuration not stated) | 5%
20 | O=C(NC(=S)Nc1ccc(-c2nc3ccccc3s2)cc1)c1cccc(F)c1 | 34%
21 | Cc1ccc(OCCn2c(=S)[nH]c3ccccc32)cc1 | 61% (active)

Row | Compound | inhibition
22 | O=C(Nc1ccc(-c2nc(-c3ccccc3)c3cc(NC(=O)c4cccs4)ccc3n2)cc1)c1cccs1 | 52% (active)
23 | COC(=O)c1c(NC(=S)Nc2ccccc2)sc2c1CCCC2 | 59% (active)
24 | O=C(N/N=C/c1ccccc1[N+](=O)[O-])c1cc(O)cc(O)c1 | 3%
25 | CCOc1ccc(C(=O)Nc2ccc(CC)cc2)cc1[N+](=O)[O-] | 9%
26 | CCOc1ccc(/C=N/N2CCN(Cc3cccc4ccccc34)CC2)cc1OC | 13%
27 | COc1cc(C=O)ccc1OCCCOc1ccc([N+](=O)[O-])cc1Cl | 29%
28 | Cc1ccc(/C=C2\SC(=S)N(CCC(=O)Nc3nccs3)C2=O)cc1 | 51% (active)
29 | CCOc1ccc(C(=O)Nc2ccc([N+](=O)[O-])cc2OC)cc1Cl | 14%
30 | CCc1nnc(NC(=O)Nc2ccc(Cl)cc2)s1 | 10%
31 | COc1ccc2c(c1)CC/C(=C\c1ccc([N+](=O)[O-])cc1)C2=O | 4%
32 | O=C1C=C/C(=N\S(=O)(=O)c2ccccc2)C=C1Cl | 19%
33 | Oc1ccc(-c2cc(-c3ccc(O)cc3)nc(-c3ccccc3)n2)cc1 | 31%
34 | O=C(N/N=C/c1ccccc1Cl)c1ccc(C(=O)N/N=C/c2ccccc2Cl)cc1 | 0%
35 | CCC1CCc2c(sc(NC(=O)c3ccc(Br)o3)c2C(=O)OC)C1 (configuration not stated) | 13%
36 | COc1ccc(C(=O)NC(=S)Nc2cc(-c3nc4ccccc4s3)ccc2Cl)cc1 | 50% (active)
37 | O=C1NC(=O)C(=Cc2ccccc2OCc2ccccc2F)C(=O)N1 | 4%
38 | O=S(NC1CCCCC1)C12CC3CC(CC(C3)C1)C2 (configuration not stated) | 2%
39 | COc1ccc2c(c1OC)C(=O)OC2Nc1cccc([N+](=O)[O-])c1 (configuration not stated) | 1%
40 | O=C1C(Cl)=CC(=NS(=O)(=O)c2ccc(Cl)cc2)c2ccccc21 | 8%
41 | O=C(O)c1ccc(C(=O)Nc2ccc(I)cc2)c(C(=O)O)c1 | 9%
42 | Cc1ccc(C(=O)Nc2ccc(F)cc2F)cc1[N+](=O)[O-] | 18%

Row | Compound | inhibition
43 | COc1ccc(CCNC(=O)COc2ccc(Cl)cc2Br)cc1OC | 54% (active)
44 | O=C1c2ccccc2C(=O)c2cc(NC(=O)c3coc4ccccc34)ccc21 | 63% (active)
45 | O=C1NC(=S)N(c2ccc(Cl)cc2)C(=O)/C1=C/c1ccc(-c2ccc(F)cc2)o1 | 25%
46 | CC(c1ccccc1)C1CC(=O)N(c2ccc(I)cc2)C1=O (configuration not stated) | 54% (active)
47 | COc1cc(/C=C2\SC(N)=NC2=O)cc(Br)c1OCc1cccc2ccccc12 | 30%
48 | CC1=C(C(=O)OCC2CCCCC2)C(c2ccccc2F)NC(=O)N1 (configuration not stated) | 17%
49 | COc1ccc(NC(=O)c2sc3cc(C)ccc3c2Cl)c(OC)c1 | 3%
50 | OCc1ccc(-c2cccc(Cl)c2)o1 | 28%
51 | O=C(NCc1cccnc1)c1cnn2c(C(F)(F)F)cc(-c3ccc4c(c3)OCO4)nc12 | 11%
52 | CCc1ccc(OCC(=O)Nc2ccc3c(c2)C(=O)c2ccccc2C3=O)cc1 | 27%
53 | Cc1onc(-c2ccccc2Cl)c1C(=O)N1CCN(c2ccccc2F)CC1 | 0%
54 | Cc1ccc(-c2nc(N/N=C/c3ccccc3O)c3ccccc3n2)cc1 | 20%
55 | O=C1NC(=S)S/C1=C\c1ccc(-c2ccc(Cl)c(C(=O)O)c2)o1 | 18%
56 | O=C1C(Cl)=C(Nc2cccc(Cl)c2)C(=O)N1c1cc(Cl)ccc1Cl | 0%
57 | Cc1cc(C)cc(NC(=O)C(C)N2C(=O)c3ccccc3C2=O)c1 (configuration not stated) | 0%
58 | O=C(Nc1ccc(-c2cc3ccccc3oc2=O)cc1)c1cccc(F)c1 | 58% (active)
59 | O=C(COc1ccc(Br)cc1)Nc1cccc(-c2nc3cc(Cl)ccc3o2)c1 | 12%
60 | COCCOC(=O)C1=C(C)NC(=O)CC1c1ccccc1Br (configuration not stated) | 3%
61 | O=C(Nc1ccc(Cl)cc1)Nc1ccc(-c2ccc(NC(=O)Nc3ccc(Cl)cc3)cc2)cc1 | 57% (active)
62 | Cc1ccc(-c2nc3ccccc3[nH]2)cc1NC(=O)c1cc2ccccc2o1 | 8%
